Assay [1] is described as follows: Quantitative High-Throughput drug screen in 47 multiple myeloma cell lines against the NCATS MIPE library collection: KMS34_JCRB cell viability assay (AID 1918985). Further: potency means the concentration at half of the fitted maximal effect; nearly all actives have a fitted effect of over 40% in size. The procedure, abridged: (§1)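 Readout: median RLU from CellTiter-Glo after 5 min at room temperature. Preceding step was 48 h drug treatment of 500 cells/well at 37 °C, 5% CO2, with DMSO-only and media-only control wells.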

Assay [2] can be described thus: Quantitative High-Throughput drug screen in 47 multiple myeloma cell lines against the NCATS MIPE library collection: OCIMY7_PLB cell viability assay (AID 1918987). Further: potency means the concentration at half of the fitted maximal effect; nearly all actives have a fitted effect of over 65% in size. The procedure, abridged:
as §1

A short description of assay [3]: Quantitative High-Throughput drug screen in 47 multiple myeloma cell lines against the NCATS MIPE library collection: OCIMY5_PLB cell viability assay (AID 1918988). Further: potency means the concentration at half of the fitted maximal effect; nearly all actives have a fitted effect of over 65% in size. The procedure, abridged: as §1
The nature of assay [4]: Quantitative High-Throughput drug screen in 47 multiple myeloma cell lines against the NCATS MIPE library collection: OPM1_PLB cell viability assay (AID 1918989). Further: potency means the concentration at half of the fitted maximal effect; nearly all actives have a fitted effect of over 40% in size. The gist of the method:
as §1

Assay [5] can be described thus: Quantitative High-Throughput drug screen in 47 multiple myeloma cell lines against the NCATS MIPE library collection: SKMM1_PLB cell viability assay (AID 1919863). Further: potency means the concentration at half of the fitted maximal effect; nearly all actives have a fitted effect of over 35% in size. Conditions: SKMM1 myeloma viability, CellTiter-Glo ATP, 48 h; viability: stronger effect = lower value. The gist of the method: as §1
For orientation: Cellular ATP, detected with luciferase, serves as a proxy for viable cell number.

The nature of assay [6]: Quantitative High-Throughput drug screen in 47 multiple myeloma cell lines against the NCATS MIPE library collection: U266_ATCC cell viability assay (AID 1919864). Further: potency means the concentration at half of the fitted maximal effect; nearly all actives have a fitted effect of over 35% in size. The procedure, abridged:
as §1

Assay [7] can be described thus: Quantitative High-Throughput drug screen in 47 multiple myeloma cell lines against the NCATS MIPE library collection: XG6_PLB cell viability assay (AID 1919865). Further: potency means the concentration at half of the fitted maximal effect; nearly all actives have a fitted effect of over 40% in size. The procedure, abridged: as §1
A short description of assay [8]: Quantitative High-Throughput drug screen in 47 multiple myeloma cell lines against the NCATS MIPE library collection: XG1_PLB cell viability assay (AID 1919866). Further: potency means the concentration at half of the fitted maximal effect; nearly all actives have a fitted effect of over 35% in size. The gist of the method:
as §1

A short description of assay [9]: Quantitative High-Throughput drug screen in 47 multiple myeloma cell lines against the NCATS MIPE library collection: VP6_DJ cell viability assay (AID 1919867). Further: potency means the concentration at half of the fitted maximal effect; nearly all actives have a fitted effect of over 40% in size. The gist of the method: as §1
The nature of assay [10]: Quantitative High-Throughput drug screen in 47 multiple myeloma cell lines against the NCATS MIPE library collection: PE2_PLB cell viability assay (AID 1919869). Further: potency means the concentration at half of the fitted maximal effect; nearly all actives have a fitted effect of over 35% in size. The gist of the method:
as §1

A short description of assay [11]: Quantitative High-Throughput drug screen in 47 multiple myeloma cell lines against the NCATS MIPE library collection: PCM6_Riken cell viability assay (AID 1919870). Further: potency means the concentration at half of the fitted maximal effect; nearly all actives have a fitted effect of over 30% in size. The procedure, abridged: as §1
A short description of assay [12]: Quantitative High-Throughput drug screen in 47 multiple myeloma cell lines against the NCATS MIPE library collection: RPMI8226_ATCC cell viability assay (AID 1919871). Further: potency means the concentration at half of the fitted maximal effect; nearly all actives have a fitted effect of over 30% in size. The gist of the method: as §1
The nature of assay [13]: Quantitative High-Throughput drug screen in 47 multiple myeloma cell lines against the NCATS MIPE library collection: OPM2_DSMZ cell viability assay (AID 1919872). Further: potency means the concentration at half of the fitted maximal effect; nearly all actives have a fitted effect of over 30% in size. The gist of the method: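 CellTiter-Glo ATP luminescence gave viability after 48 h compound treatment at 37C of 500 multiple myeloma cells per well. Normalisation used DMSO-only wells as 100% and media-only wells as 0% viability; primary qHTS of approved and investigational drugs.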

Assay [14] in a line: Quantitative High-Throughput drug screen in 47 multiple myeloma cell lines against the NCATS MIPE library collection: KMS11_JCRBsus cell viability assay (AID 1919873). Further: potency means the concentration at half of the fitted maximal effect; nearly all actives have a fitted effect of over 50% in size. The procedure, abridged:
as §1

The nature of assay [15]: Quantitative High-Throughput drug screen in 47 multiple myeloma cell lines against the NCATS MIPE library collection: KMS28BM_JCRB cell viability assay (AID 1919874). The gist of the method:
as §1

Assay [16] can be described thus: qHTS drug screen for cell cycle checkpoint inhibitors in PARPi-resistant BRCA-mutant ovarian cancer cell lines. (AID 1963452; calls by dose curve). Particulars: PEO1/OlaR viability, CellTiter-Glo luminescence, 96 h, stronger effect = lower value. The gist of the method: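 PEO1, PEO4 and PEO1/OlaR ovarian cancer cells, 600 per well, exposed 96 h at 37C to a dilution series. Viability read by CellTiter-Glo luminescence, normalized to DMSO and empty wells; activity summarized as Z-AUC.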

A short description of assay [17]: Quantitative High-Throughput drug screen in 47 multiple myeloma cell lines against the NCATS MIPE library collection: UTMC2_PLB cell viability assay (AID 1919868). Further: potency means the concentration at half of the fitted maximal effect; nearly all actives have a fitted effect of over 55% in size. Particulars: CellTiter-Glo ATP luminescence, 48 h; viability (% of DMSO control): at 45.8 µM (top of the series) unless noted. The procedure, abridged: as §1
Assay [18] is described as follows: qHTS for identification of novel therapeutic agents for treatment of microphthalmiaassociated transcription factor (MiT) renal cell carcinoma (RCC) (AID 1963991; calls by dose curve; further: potency means the concentration at half of the fitted maximal effect). Particulars: CellTiter-Glo, 48 h; for z-score: stronger effect = lower value. The procedure, abridged:
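Three TFE3-fusion RCC lines (UOK109, UOK124, UOK145), 500 cells/well in complete medium, were treated with MIPE 4.0 compounds for 48 hours at 37 C. Viability was by CellTiter-Glo luminescence, normalized to DMSO (100%) and empty wells (0%); curves fitted over 11 concentrations.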
(In qHTS, concentration-response curves come from the screen itself.)

[19] abbreviates: measured here: PEO1 parental Z-AUC.

SMILES strings stand for the structures. Results filed as inconclusive are left out. Activity calls are given as the source filed them. Unless noted, the call rests on the fitted dose curve; in most records, active means well fitted cell-killing curve with a large enough effect; inconclusive means small, poorly fitted or top-dose-only effect, or effect the other way; inactive means no such curve, though single readings can be large or run the other way.

For `COc1cccc2c(NCc3ccccc3)nc(-n3c(N)nc4ccccc43)nc12`, the Potency is 6620 nM (active) in [1]; 2960 nM (active) in assay [2]; 7430 nM (active) in assay [3]; 5260 nM (active) in [4]; 7430 nM (active) in assay [5]; 5900 nM (active) in [6]. Besides, the Potency in assay [7] was 2090 nM (active); in assay [8] it was 2350 nM (active); in assay [9] it was 4180 nM (active); in [10] it was 5260 nM (active); in assay [11] it was 2350 nM (active); in assay [12] it was 8330 nM (active). The Potency is 8330 nM (active) in assay [13], 2640 nM (active) in assay [14] and 2960 nM (active) in [15]. Moreover, the figures for the Z-AUC in assay [16], in assay [16] (setting [19]) and in assay [16] (measured here: PEO4 Z-AUC) were -0.255 (inactive), 0.136 and -0.014, respectively.

As for `OCCCNc1cc(-c2ccnc(Nc3cccc(Cl)c3)n2)ccn1`, the Potency in [1] is 132 nM (active); in assay [2], 46.9 nM (active); in assay [3] it was 105 nM (active); in assay [4] it was 46.9 nM (active); in [5], 148 nM (active); in assay [6] it was 148 nM (active). Further, the Potency was 33.2 nM (active) in [7]; 41.8 nM (active) in [8]; 23.5 nM (active) in assay [9]; 41.8 nM (active) in assay [17]; 37.2 nM (active) in assay [10]; 187 nM (active) in assay [12]. Moreover, the Potency is 235 nM (active) in assay [13]; 52.6 nM (active) in assay [14]; 93.5 nM (active) in assay [15]; 209 nM (active) in assay [18] (TFE3-RCC UOK109 viability, active = Z-AUC below -0.8 in all three lines). In addition, the Z-AUC in assay [16] is -1.99 (inactive); in [16] (setting [19]), -2.3; in [16] (measured here: PEO4 Z-AUC) it was -2.17. For the same compound, the z-score in assay [18] (TFE3-RCC UOK109 viability, measured here: UOK109 Z-AUC) is -1.57; in [18] (TFE3-RCC viability, measured here: UOK124 Z-AUC), -0.939; in assay [18] (TFE3-RCC viability, measured here: UOK145 Z-AUC), -2.05.

Take `CC1(C)CC(=O)c2c(C(F)(F)F)nn(-c3ccc(C(N)=O)c(NC4CCC(OC(=O)CN)CC4)c3)c2C1` (stereo not given): the Potency in assay [1] was 166 nM (active); in [2], 83.3 nM (active); in assay [3], 187 nM (active); in assay [4] it was 166 nM (active); in [5], 264 nM (active); in [6] it was 166 nM (active). In addition, the Potency is 296 nM (active) in assay [7]; 83.3 nM (active) in assay [8]; 166 nM (active) in [9]; 209 nM (active) in assay [17]; 209 nM (active) in [10]; 74.3 nM (active) in assay [11]. For the same compound, the Potency in assay [13] is 296 nM (active); in assay [14], 118 nM (active); in assay [15], 187 nM (active). Besides, the Z-AUC was -1.29 (inactive) in assay [16], -0.877 in assay [16] (setting [19]) and -0.312 in [16] (measured here: PEO4 Z-AUC).

For the compound `CN1CCC(CNc2ccc3ncc(-c4cccc(OC(F)(F)F)c4)n3n2)CC1`, the Potency is 20900 nM (active) in assay [1]; 4690 nM (active) in [2]; 14800 nM (active) in [3]; 6620 nM (active) in assay [4]; 23500 nM (active) in assay [5]; 9350 nM (active) in assay [6]. Moreover, the Potency is 5900 nM (active) in assay [7]; 5900 nM (active) in assay [8]; 7430 nM (active) in assay [9]; 5900 nM (active) in assay [17]; 20900 nM (active) in assay [12]; 23500 nM (active) in assay [13]. Further, the Potency was 6620 nM (active) in [14] and 8330 nM (active) in [15]. For the same compound, the results for the Z-AUC in assay [16], in assay [16] (setting [19]) and in [16] (measured here: PEO4 Z-AUC) were -0.465 (inactive), -0.0601 and -0.00259, respectively.

(Values after PubChem BioAssay (NCATS).)
